Measurements as given in PubChem BioAssay (EPA / NIEHS).
Where a structure was tested more than once in an assay, its records may differ in their call. The source made the active and inactive calls. Rule for the calls: active = hit-call score of the fitted dose curve at least 0.9, where 1 is the maximum; inactive = score below 0.9.

What was measured:
[1] = ATG_GRE_CIS: Attagene CIS-FACTORIAL HepG2 Assay for human Glucocorticoid Response Elements (GRE) (AID 2282947); details: HepG2 GRE cis-reporter, Attagene multiplex mRNA; actives raise or lower the signal
Method in brief: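 Transient MRTU transfection of human HepG2 liver cells; cis-regulated reporters report endogenous factors. 24 h dosing → RNA isolation → RT-PCR → 6-FAM primer extension → HpaI cut → CE fragment analysis. Bidirectional fit, DMSO negative control.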

[2] = ATG_ISRE_CIS: Attagene CIS-FACTORIAL HepG2 Assay for human Interferon Regulatory Factor 1 (IRF1) binding to an Interferon-Stimulated Response Element (ISRE) (AID 2282948); details: HepG2 ISRE cis-reporter (Attagene), mRNA transcription readout; actives raise or lower the signal
Method in brief: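 Transiently transfected HepG2 cells carrying cis-element reporter units, dosed 24 hours. Reporter mRNA quantified by RT-PCR, fluorescent primer extension, HpaI digestion and capillary electrophoresis. Bidirectional fitting relative to DMSO.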

[3] = ATG_M_32_CIS: Attagene CIS-FACTORIAL HepG2 Assay for M32 Transcription Factor (Internal Marker) (AID 2282949); details: HepG2 Attagene cis-factorial M32 reporter, mRNA; actives raise or lower the signal;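 note: background control marker of the multiplexed CIS panel rather than a real target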
Method in brief: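 Fluorescent capillary electrophoresis peaks of HpaI-digested, FAM-labelled RT-PCR reporter products give the signal. Source: transiently transfected human liver HepG2 cells, 24 h after chemical dosing; bidirectional fitting against DMSO.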

[4] = ATG_M_06_CIS: Attagene CIS-FACTORIAL HepG2 Assay for M06 Transcription Factor (Internal Marker) (AID 2282950); details: HepG2 Attagene CIS-FACTORIAL M06 internal marker reporter; actives raise or lower the signal
Method in brief: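 Cells (HepG2, transiently carrying cis-driven reporter units) receive chemical for 24 h before RNA isolation. Reporter cDNA is PCR-amplified, FAM-labelled by primer extension, HpaI-digested and sized on a capillary analyser.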

[5] = target: Hepatocyte nuclear factor 6 (Homo sapiens) (UniProt Q9UBC0); assay: ATG_HNF6_CIS: Attagene CIS-FACTORIAL HepG2 Assay for human Hepatocyte Nuclear Factor 6 (HNF6) (AID 2282952); details: HepG2 Attagene cis-factorial HNF6 reporter transcription; actives raise or lower the signal
Method in brief: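 Cells are HepG2 carrying transiently transfected cis-promoter reporter units. Treatment lasts 24 h, after which reporter transcripts are reverse-transcribed, amplified, FAM-labelled and sized by capillary electrophoresis. DMSO serves as baseline.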

[6] = target: Heat shock factor protein 1 (Homo sapiens) (UniProt Q00613); assay: ATG_HSE_CIS: Attagene CIS-FACTORIAL HepG2 Assay for human Heat Shock Transcription Factor 1 (HSE) (AID 2282953); details: HepG2 HSE cis-reporter, Attagene RNA transcription; actives raise or lower the signal
Method in brief: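 Liver-derived HepG2 cells carry transiently introduced multiple reporter units governed by cis promoters. Reporter RNA measured 24 h post-dose through reverse transcription, PCR amplification, fluorescent labelling and capillary electrophoresis, normalised to DMSO.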

[7] = ATG_MRE_CIS: Attagene CIS-FACTORIAL HepG2 Assay for human Metal Responsive Element (MRE) (AID 2282954); details: HepG2 MRE cis-reporter transcription, Attagene multiplex; actives raise or lower the signal
Method in brief: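 Transient MRTU transfection of HepG2 (FuGene 6); 24 h dosing; total RNA → oligo(dT) RT, PCR, 6-FAM primer extension, HpaI cut, CE. Bidirectional fit vs DMSO.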

[8] = target: Paired box protein Pax-6 (Homo sapiens) (UniProt P26367); assay: ATG_Pax6_CIS: Attagene CIS-FACTORIAL HepG2 Assay for human Paired Box 6 (PAX6) (AID 2282956); details: HepG2 CIS-FACTORIAL PAX6 reporter transcription, RNA readout; actives raise or lower the signal
Method in brief: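 HepG2 cells transiently transfected with cis-promoter-driven multiplexed reporter units sensing endogenous transcription factor activity; 24 h chemical exposure. Reporter mRNA quantified by RT-PCR, 6-FAM labelling, HpaI digestion and capillary electrophoresis; bidirectional fit versus DMSO baseline.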

[9] = ATG_PXRE_CIS: Attagene CIS-FACTORIAL HepG2 Assay for human Pregnane X Receptor Element (PXRE) (AID 2282957); details: HepG2 Attagene CIS-FACTORIAL PXRE reporter, mRNA; actives raise or lower the signal
Method in brief: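 Multiplexed cis-reporter assay in transiently transfected human HepG2 cells; 24 h chemical exposure. Reporter transcripts quantified by RT-PCR with fluorescent labeling and capillary electrophoresis.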

[10] = ATG_RORE_CIS: Attagene CIS-FACTORIAL HepG2 Assay for human RAR-related Orphan Receptor Element (RORE) (AID 2282959); details: HepG2 Attagene cis-factorial RORE reporter, mRNA; actives raise or lower the signal
Method in brief: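 Endogenous factor activity at a cis response element is read as reporter transcript levels in HepG2 cells, 24 h post-dose. Transcripts are quantified by RT-PCR with capillary electrophoresis, and data fitted in both directions against DMSO.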

[11] = ATG_Sox_CIS: Attagene CIS-FACTORIAL HepG2 Assay for human SRY-box transcription factor (SOX) (AID 2282960); details: HepG2 Attagene cis-factorial SOX reporter, mRNA; actives raise or lower the signal
Method in brief: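 Measures mRNA induction of a SOX1-associated reporter in HepG2 after 24 h dosing. Fluorescently labelled RT-PCR fragments are separated by capillary electrophoresis, and gain or loss relative to DMSO control is fitted.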

[12] = target: Transcription factor Sp1 (Homo sapiens) (UniProt P08047); assay: ATG_Sp1_CIS: Attagene CIS-FACTORIAL HepG2 Assay for human Specificity Protein 1 (Sp1) (AID 2282961); details: HepG2 Sp1 cis-reporter transcription, actives raise or lower the signal
Method in brief: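 Cells: HepG2, transiently transfected with cis-regulated multiplexed reporters. Exposure: 24 h. Detection: reporter transcripts amplified, fluorescently labeled, restriction-digested and sized by capillary electrophoresis. Analysis: bidirectional fit relative to DMSO.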

[13] = ATG_SREBP_CIS: Attagene CIS-FACTORIAL HepG2 Assay for human Sterol Regulatory Element Binding (SREBP) (AID 2282962); details: HepG2 Attagene cis-factorial SREBP reporter, mRNA; actives raise or lower the signal
Method in brief: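 HepG2 cells transiently transfected with multiplexed cis-promoter reporter units sensing endogenous transcription factors; reporter mRNA measured 24 h after dosing by RT-PCR, 6-FAM labeling, HpaI digestion and capillary electrophoresis. Bidirectional fit versus DMSO.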

[14] = ATG_TA_CIS: Attagene CIS-FACTORIAL HepG2 Assay for human TA Basal Promoter (AID 2282964); details: HepG2 Attagene CIS-factorial TA basal promoter reporter; actives raise or lower the signal
Method in brief: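 Background internal-marker endpoint from a 52-component HepG2 cis-reporter panel. Cells treated 24 h; reporter transcripts quantified via RT-PCR and CE fluorescence against DMSO baseline.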

[15] = ATG_TCF_b_cat_CIS: Attagene CIS-FACTORIAL HepG2 Assay for human T-Cell-Factor with beta-catenin (TCF/b-cat) (AID 2282965); details: HepG2 TCF/beta-catenin cis-reporter transcription, actives raise or lower the signal
Method in brief: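 Endogenous TCF/LEF activity read as reporter transcript level via RT-PCR and capillary electrophoresis fluorescence in transfected HepG2, 24 h exposure; gain or loss of signal fitted against DMSO controls.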

[16] = target: Hypoxia-inducible factor 1-alpha (Homo sapiens) (UniProt Q16665); assay: ATG_HIF1a_CIS: Attagene CIS-FACTORIAL HepG2 Assay for human Hypoxia Inducible Factor 1 (HIF1A) (AID 2282951); details: HepG2 Attagene cis-factorial HIF1a reporter transcription; actives raise or lower the signal
Method in brief: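 Fluorescence intensity of capillary-separated, 6-FAM-labelled reporter amplicons gives mRNA induction in HepG2 cells carrying transfected cis-promoter reporter units; cells exposed 24 h, responses fitted up or down from DMSO.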

[17] = ATG_PPRE_CIS: Attagene CIS-FACTORIAL HepG2 Assay for human Peroxisome Proliferator-activated Response Element (PPRE) (AID 2282958); details: HepG2 PPRE cis-element reporter, Attagene transcription factor profiling; actives raise or lower the signal
Method in brief: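 In this cell-based multiplex, a PPRE cis element drives a reporter sequence in transiently transfected HepG2 cells. Following 24 h treatment, labeled cDNA amplicons are sized and quantified by capillary electrophoresis, with DMSO defining baseline.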

[18] = target: Signal transducer and activator of transcription 3 (Homo sapiens) (UniProt P40763); assay: ATG_STAT3_CIS: Attagene CIS-FACTORIAL HepG2 Assay for human Signal Transducer and Activator of Transcription 3 (STAT3) (AID 2282963); details: HepG2, Attagene cis-factorial STAT3 reporter transcription; actives raise or lower the signal
Method in brief: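 Endogenous STAT3-responsive cis-element activity was read in transiently transfected HepG2 cells after 24 h treatment. Reporter transcripts were quantified via RT-PCR and capillary electrophoresis, with DMSO as negative control and bidirectional curve fitting.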

Measured: AC50

Sequence of Heat shock factor protein 1 (Homo sapiens) (Q00613 whole entry, looked up): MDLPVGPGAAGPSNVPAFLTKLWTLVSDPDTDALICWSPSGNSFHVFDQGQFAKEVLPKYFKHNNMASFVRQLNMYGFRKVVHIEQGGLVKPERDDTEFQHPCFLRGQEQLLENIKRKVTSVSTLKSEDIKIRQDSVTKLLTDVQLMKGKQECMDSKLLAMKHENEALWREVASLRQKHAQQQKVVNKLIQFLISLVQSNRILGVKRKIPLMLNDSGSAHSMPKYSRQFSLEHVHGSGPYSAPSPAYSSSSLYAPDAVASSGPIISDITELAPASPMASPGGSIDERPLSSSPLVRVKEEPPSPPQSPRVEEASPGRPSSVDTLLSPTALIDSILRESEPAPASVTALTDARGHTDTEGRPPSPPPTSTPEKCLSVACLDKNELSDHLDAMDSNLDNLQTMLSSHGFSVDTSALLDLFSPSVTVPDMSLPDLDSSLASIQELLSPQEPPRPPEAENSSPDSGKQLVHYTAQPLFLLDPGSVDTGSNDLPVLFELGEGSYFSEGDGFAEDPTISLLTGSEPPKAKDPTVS
Sequence of Paired box protein Pax-6 (Homo sapiens) (P26367 whole entry, looked up): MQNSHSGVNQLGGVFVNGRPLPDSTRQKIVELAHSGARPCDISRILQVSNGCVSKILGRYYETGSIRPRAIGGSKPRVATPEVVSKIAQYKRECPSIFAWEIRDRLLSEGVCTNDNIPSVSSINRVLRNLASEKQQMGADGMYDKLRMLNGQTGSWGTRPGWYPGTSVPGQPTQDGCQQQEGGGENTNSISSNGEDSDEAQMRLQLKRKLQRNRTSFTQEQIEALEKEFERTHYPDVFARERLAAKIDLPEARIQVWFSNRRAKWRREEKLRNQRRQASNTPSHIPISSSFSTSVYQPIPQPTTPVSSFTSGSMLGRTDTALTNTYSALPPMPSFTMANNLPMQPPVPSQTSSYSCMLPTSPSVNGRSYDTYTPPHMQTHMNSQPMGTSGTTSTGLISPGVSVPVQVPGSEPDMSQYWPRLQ
Sequence of Hepatocyte nuclear factor 6 (Homo sapiens) (Q9UBC0 whole entry, looked up): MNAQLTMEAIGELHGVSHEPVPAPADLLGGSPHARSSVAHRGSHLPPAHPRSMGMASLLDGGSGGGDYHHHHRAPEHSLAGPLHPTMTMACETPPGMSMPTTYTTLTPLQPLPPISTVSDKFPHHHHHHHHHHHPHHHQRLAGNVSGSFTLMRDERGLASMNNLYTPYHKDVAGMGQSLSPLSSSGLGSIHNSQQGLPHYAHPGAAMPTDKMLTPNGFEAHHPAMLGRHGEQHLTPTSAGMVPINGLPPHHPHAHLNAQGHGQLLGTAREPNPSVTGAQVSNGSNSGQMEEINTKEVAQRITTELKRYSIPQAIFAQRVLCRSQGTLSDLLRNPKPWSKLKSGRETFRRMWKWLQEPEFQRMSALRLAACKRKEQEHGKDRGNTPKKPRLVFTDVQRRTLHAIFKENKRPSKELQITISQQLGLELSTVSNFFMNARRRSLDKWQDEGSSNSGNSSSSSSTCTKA
Sequence of Transcription factor Sp1 (Homo sapiens) (P08047 whole entry, looked up): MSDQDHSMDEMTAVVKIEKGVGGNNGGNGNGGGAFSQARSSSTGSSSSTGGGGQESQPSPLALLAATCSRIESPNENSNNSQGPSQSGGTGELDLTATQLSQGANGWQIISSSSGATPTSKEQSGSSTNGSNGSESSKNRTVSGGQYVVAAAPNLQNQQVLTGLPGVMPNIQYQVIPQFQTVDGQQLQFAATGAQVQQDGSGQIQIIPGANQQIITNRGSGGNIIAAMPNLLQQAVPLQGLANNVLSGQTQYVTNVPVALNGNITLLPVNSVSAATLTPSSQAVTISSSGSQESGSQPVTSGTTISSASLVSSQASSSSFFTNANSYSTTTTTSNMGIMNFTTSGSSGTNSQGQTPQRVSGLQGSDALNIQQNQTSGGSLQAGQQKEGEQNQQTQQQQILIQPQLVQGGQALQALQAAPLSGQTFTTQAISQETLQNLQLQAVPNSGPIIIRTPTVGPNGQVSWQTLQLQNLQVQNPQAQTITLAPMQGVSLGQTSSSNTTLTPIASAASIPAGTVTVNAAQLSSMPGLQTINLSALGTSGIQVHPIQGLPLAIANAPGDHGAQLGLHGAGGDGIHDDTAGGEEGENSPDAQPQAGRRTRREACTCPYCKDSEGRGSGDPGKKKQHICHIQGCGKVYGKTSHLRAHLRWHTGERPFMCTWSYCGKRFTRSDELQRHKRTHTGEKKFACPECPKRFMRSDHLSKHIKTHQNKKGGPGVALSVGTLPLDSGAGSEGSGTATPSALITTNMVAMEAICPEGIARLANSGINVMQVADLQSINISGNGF
Sequence of Signal transducer and activator of transcription 3 (Homo sapiens) (P40763 whole entry, looked up): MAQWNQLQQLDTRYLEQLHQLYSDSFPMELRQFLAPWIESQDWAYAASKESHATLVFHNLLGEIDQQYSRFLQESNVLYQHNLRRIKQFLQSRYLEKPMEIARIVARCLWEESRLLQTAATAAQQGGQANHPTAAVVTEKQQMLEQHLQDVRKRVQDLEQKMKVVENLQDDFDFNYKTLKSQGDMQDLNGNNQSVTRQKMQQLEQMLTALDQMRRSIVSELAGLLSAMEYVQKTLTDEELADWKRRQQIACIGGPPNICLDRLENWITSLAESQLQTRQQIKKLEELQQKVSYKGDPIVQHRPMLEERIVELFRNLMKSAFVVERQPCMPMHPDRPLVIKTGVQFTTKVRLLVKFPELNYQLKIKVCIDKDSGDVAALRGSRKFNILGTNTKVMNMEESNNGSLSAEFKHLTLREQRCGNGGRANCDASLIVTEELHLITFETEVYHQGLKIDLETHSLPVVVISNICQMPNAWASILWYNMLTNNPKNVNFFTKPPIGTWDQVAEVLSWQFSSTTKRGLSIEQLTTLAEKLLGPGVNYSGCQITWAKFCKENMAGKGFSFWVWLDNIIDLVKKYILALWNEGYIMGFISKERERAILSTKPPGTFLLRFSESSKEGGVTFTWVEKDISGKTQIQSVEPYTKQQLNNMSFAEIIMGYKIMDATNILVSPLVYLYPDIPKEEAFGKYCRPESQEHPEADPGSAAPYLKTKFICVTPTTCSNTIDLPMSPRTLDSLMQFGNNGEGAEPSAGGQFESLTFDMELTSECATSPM
Sequence of Hypoxia-inducible factor 1-alpha (Homo sapiens) (Q16665 whole entry, looked up): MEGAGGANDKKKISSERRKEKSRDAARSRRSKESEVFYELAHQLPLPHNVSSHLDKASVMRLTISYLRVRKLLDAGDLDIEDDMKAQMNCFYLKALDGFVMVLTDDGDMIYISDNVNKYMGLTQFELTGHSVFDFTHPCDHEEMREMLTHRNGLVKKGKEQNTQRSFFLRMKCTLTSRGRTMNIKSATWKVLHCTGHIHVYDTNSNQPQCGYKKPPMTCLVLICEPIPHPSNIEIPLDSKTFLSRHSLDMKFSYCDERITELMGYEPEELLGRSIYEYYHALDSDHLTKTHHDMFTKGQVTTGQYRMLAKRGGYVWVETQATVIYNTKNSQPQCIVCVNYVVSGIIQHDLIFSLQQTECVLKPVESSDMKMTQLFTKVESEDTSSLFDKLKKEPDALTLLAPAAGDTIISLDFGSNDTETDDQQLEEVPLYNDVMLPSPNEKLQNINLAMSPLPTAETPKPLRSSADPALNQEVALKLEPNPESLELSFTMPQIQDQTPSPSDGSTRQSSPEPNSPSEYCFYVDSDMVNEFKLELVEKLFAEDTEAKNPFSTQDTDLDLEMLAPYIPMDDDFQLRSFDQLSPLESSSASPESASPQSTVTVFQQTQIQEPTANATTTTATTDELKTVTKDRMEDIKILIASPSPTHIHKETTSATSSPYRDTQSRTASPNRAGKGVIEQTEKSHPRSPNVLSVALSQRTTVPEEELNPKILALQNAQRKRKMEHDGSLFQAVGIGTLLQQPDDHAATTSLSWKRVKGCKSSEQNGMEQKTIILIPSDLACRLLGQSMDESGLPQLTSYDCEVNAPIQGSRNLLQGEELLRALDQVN

CC(N)=O
inactive: [1] | [2] | [3] | [4] | [5] | [6] | [7] | [8] | [9] | [10] | [11] | [12] | [13] | [14] | [15]
active: [6] 133 µM | [9] 28.9 µM

O=Cc1ccccc1C=O
inactive: [1] | [2] | [3] | [4] | [5] | [6] | [7] | [8] | [9] | [17] | [10] | [11] | [12] | [13] | [18] | [14] | [15]
active: [16] 26.2 µM

CC(=O)[C@@]1(O)CC[C@H]2[C@@H]3CCC4=CC(=O)CC[C@]4(C)[C@H]3CC[C@@]21C
inactive: [1] | [2] | [3] | [4] | [5] | [6] | [7] | [8] | [9] | [10] | [11] | [12] | [13] | [18] | [14] | [15]
active: [13] 11.1 µM
